Inconclusive results are not listed. Calls of active or inactive are those of the source. The call rests on the fitted dose curve; in most records, active means well fitted curve in the direction sought with a large enough effect; inconclusive means small, poorly fitted or top-dose-only effect, or another doubt; inactive means no such curve, though single readings can be large; an effect the other way counts as inactive or inconclusive.
What was measured:
[1] = biological target: Lysine-specific demethylase 5B (Homo sapiens) (UniProt Q9UGL1); test: Optimization screen for KDM5B Histone Demethylases FDH coupled qHTS against the LOPAC library (AID 1347166)
Chain of Lysine-specific demethylase 5B (Homo sapiens) (Q9UGL1 whole entry, looked up): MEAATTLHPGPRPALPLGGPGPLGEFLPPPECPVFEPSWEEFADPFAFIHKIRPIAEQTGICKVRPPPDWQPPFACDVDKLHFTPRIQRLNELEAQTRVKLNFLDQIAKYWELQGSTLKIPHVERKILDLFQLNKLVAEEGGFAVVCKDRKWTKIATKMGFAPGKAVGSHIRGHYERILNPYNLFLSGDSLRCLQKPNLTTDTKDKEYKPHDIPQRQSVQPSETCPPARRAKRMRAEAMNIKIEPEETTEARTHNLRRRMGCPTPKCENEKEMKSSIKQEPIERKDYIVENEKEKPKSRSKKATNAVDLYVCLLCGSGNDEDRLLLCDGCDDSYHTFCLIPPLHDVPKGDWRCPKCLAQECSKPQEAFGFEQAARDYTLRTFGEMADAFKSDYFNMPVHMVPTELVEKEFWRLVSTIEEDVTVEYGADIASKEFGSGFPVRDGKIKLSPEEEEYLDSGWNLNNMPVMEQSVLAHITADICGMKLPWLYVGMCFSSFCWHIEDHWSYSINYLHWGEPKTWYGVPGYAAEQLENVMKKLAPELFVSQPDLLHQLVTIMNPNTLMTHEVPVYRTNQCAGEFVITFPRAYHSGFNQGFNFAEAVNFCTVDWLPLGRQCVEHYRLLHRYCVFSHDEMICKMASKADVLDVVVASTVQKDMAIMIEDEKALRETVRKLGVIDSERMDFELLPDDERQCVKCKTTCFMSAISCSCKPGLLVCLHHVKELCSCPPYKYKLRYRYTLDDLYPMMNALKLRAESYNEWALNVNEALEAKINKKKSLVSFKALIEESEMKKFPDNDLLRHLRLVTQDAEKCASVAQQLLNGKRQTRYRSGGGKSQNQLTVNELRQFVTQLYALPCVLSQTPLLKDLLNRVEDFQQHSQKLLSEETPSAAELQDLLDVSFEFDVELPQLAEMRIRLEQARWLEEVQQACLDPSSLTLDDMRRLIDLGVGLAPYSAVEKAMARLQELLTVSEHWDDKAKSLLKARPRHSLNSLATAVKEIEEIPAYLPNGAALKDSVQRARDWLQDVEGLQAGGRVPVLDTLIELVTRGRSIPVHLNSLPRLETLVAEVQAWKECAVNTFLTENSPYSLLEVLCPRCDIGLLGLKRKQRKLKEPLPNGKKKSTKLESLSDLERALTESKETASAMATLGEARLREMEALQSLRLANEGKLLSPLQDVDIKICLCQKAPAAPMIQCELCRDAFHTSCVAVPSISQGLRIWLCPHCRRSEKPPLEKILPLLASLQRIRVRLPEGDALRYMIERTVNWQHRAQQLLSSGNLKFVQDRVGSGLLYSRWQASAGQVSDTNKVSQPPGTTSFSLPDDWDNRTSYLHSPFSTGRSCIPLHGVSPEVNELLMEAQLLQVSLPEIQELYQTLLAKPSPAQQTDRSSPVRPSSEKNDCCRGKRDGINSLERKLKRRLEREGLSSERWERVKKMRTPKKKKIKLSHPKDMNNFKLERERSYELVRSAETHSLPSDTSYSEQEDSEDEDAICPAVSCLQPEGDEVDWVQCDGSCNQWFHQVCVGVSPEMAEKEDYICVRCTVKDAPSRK
How it was run: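 KDM5BDeltaAP (200nM final) preincubated 10 min with compound, then 12.5uM H3K4Me3, 25uM a-ketoglutarate, ascorbate, Fe(II), NAD+ and FDH added; 50mM HEPES pH 7.5, 0.01% Tween-20. NADH fluorescence (340/450 nm) change over 30 min, room temperature.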

[2] = qHTS to identify inhibitors of the type 1 interferon - major histocompatibility complex class I in skeletal muscle: primary screen against the NCATS LOPAC collection (AID 1347405);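 further: lytic HiBiT luminescence reporting HLA-B protein level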
How it was run: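 Luminescence from HiBiT fused to endogenous HLA-B in CRISPR-engineered human myoblasts served as the read-out. Cells received 4.0 ng/ml IFN-beta plus compound (seven concentrations, 1:4.3 steps, highest 46 uM final) for 24 hrs before lytic detection.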

[3] = qHTS to identify inhibitors of the type 1 interferon - major histocompatibility complex class I in skeletal muscle: primary screen against the NCATS Pharmaceutical Collection (AID 1347407);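 further: luminescence of HiBiT knocked into endogenous HLA-B as interferon-induced MHC class I level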
How it was run: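 Cells were seeded with 4 ng/ml IFN-beta, incubated 1 h, then dosed with compounds over eight 1:5 steps up to 46 uM final. After 24 h at 37 C, HiBiT lytic reagent was added and luminescence read after 10 min lysis in the dark.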

[4] = qHTS for inhibitors of adenylyl cyclases using a fission yeast platform: a pilot screen against the NCATS LOPAC library (AID 1347410)
How it was run: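 Growth medium went into the plates first, then compounds were pinned (final up to 57 µM), then CHP2027 yeast were added. Plates were incubated overnight (18 h) at 30C in the dark, and GFP was measured by laser scanning cytometry.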

[5] = biological target: Protein phosphatase 1D (Homo sapiens) (UniProt O15297); test: RapidFire Mass Spectrometry qHTS Assay for Modulators of WT P53-Induced Phosphatase 1 (WIP1) (AID 1347424);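 further: amount of dephosphorylated VEPPL-S-QETFS peptide product formed by WIP1; series mostly up to about 63 µM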
Chain of Protein phosphatase 1D (Homo sapiens) (O15297 whole entry, looked up): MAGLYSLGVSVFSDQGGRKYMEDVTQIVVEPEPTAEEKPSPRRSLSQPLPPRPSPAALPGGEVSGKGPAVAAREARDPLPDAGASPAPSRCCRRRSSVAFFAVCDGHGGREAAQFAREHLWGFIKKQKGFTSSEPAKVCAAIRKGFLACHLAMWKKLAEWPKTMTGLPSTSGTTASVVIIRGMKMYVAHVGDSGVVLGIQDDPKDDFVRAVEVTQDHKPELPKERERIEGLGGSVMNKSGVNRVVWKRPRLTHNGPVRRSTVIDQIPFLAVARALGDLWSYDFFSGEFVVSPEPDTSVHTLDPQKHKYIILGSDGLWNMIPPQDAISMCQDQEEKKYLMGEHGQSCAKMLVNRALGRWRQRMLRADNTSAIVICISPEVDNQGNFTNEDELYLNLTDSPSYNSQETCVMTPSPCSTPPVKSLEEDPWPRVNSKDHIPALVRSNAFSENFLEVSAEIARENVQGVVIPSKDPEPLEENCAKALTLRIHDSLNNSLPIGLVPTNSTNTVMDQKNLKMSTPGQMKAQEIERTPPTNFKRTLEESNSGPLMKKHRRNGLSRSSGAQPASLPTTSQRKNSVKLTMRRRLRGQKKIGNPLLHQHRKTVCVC
How it was run: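 10 nM WIP1 preincubated with compounds 1 hr at room temperature in pH 7.5 Tris buffer with 30 mM MgCl2, 1 mM TCEP; 2 uM VEPPL-pS-QETFS phosphopeptide for 5 min, formic acid quench; dephosphorylated product quantified by RapidFire MS against labelled standard.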

[6] = biological target: Protein phosphatase 1D (Homo sapiens) (UniProt O15297); test: Rhodamine-PBP qHTS Assay for Modulators of WT P53-Induced Phosphatase 1 (WIP1) (AID 1347425)
How it was run: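 Steps: enzyme with Rh-PBP sensor and compounds, room-temperature incubation of 1 hr, baseline read, addition of VEPPL-pS-QETFS (10 uM final), kinetic fluorescence reads at 525/598 nm. Activity equals final minus baseline signal.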

[7] = Validation qHTS assay for inhibitors of Activation Induced Cytidine Deaminase (AID): UDG Counterscreen signal (AID 1347427)
How it was run: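 Counterscreen read of UDG activity (2 U/mL, 4/3x) in the FRET deamination format with AID (1 uM, 4/3x), DJC20/DJC23 substrates (250 nM, 4x), 4 h at room temperature. NaOH stop, fluorescence at 560 ex/665 em.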

[8] = biological target: Single-stranded DNA cytosine deaminase (Homo sapiens) (UniProt Q9GZX7); test: Validation qHTS assay for inhibitors of Activation Induced Cytidine Deaminase (AID): AID signal (AID 1347429)
Chain of Single-stranded DNA cytosine deaminase (Homo sapiens) (Q9GZX7 whole entry, looked up): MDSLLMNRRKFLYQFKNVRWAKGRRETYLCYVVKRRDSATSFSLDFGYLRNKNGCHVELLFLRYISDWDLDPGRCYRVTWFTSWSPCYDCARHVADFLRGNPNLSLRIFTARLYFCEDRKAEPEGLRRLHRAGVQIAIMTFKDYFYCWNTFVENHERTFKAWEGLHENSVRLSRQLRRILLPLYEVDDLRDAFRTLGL
How it was run: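 Fluorescence at 540 nm excitation and 590 nm emission reports ssDNA cytosine deamination by AID, with UDG in the same well. Compound-treated reactions ran 4 hr at room temperature with DJC20/DJC23 substrate, followed by 30 min NaOH treatment.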

[9] = Primary qHTS for inhibitors of La Crosse Virus (LACV) - induced cell death in SH-SY5Y cells (AID 1508616);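 further: top concentration of the series differs between compounds; higher means more rescue of cells from virus-induced death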
How it was run: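 Protection against LACV-induced cell death is scored in SH-SY5Y cells exposed to compounds and virus (0.01 MOI) for 6 days. Data normalized to virus-infected DMSO wells and virus-free DMSO wells.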

[10] = biological target: Calcium and integrin-binding protein 1 (Homo sapiens) (UniProt Q99828); test: Validation qHTS for Identification of Calcium Integrin Binding protein 1 (CIB1) Competitor (AID 1508618)
Chain of Calcium and integrin-binding protein 1 (Homo sapiens) (Q99828 whole entry, looked up): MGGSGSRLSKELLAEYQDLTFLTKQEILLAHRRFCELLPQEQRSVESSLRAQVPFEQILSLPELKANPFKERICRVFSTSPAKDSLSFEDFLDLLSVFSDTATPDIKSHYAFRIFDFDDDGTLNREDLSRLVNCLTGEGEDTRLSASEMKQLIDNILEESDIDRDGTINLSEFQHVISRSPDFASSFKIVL
How it was run: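 In this qHTS validation, the LOPAC set (up to 114 uM) was tested for blocking CIB1 binding to a fluorescein-tagged alphaIIb peptide, with FP detection at 480/540 nm.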

[11] = biological target: Calcium and integrin-binding protein 1 (Homo sapiens) (UniProt Q99828); test: Primary qHTS for Identification of Calcium Integrin Binding Protein 1 (CIB1) Competitor (AID 1508620);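 further: GST tagged CIB1 binding a fluorescein labelled alphaIIb integrin peptide tracer; top concentration of the series differs between compounds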
How it was run: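 Fluorescence polarization competition: GST-tagged CIB1 (1 uM final) preincubated with compound 15 min at room temperature, then FITC-labelled alphaIIb peptide (100 nM final) added. After 15 min at room temperature, polarization read at Ex 480/Em 540.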

[12] = Confirmatory screen NINDS Rhodamine qHTS for Zika virus inhibitors (AID 1347161);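 further: purified Zika NS2B-NS3 protease with linked NS2B cofactor domain and Rhodamine110 peptide substrate; series mostly up to about 110 µM; nearly all actives have a fitted effect of over 60% in size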
How it was run: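 In 10 mM Tris-HCl pH 8.0 containing 0.01% Tween 20, linked NS2B-NS3 protease (25 nM final) is exposed to test compounds for 15 min. Cleavage of 1.5 microM Rhodamine110 substrate is tracked by fluorescence over 15 min.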

[13] = Vero cells viability qHTS for Zika virus inhibitors (AID 1347167)
How it was run: (§1)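 Cells seeded at 2.5 x 10^5 cells/mL in DMEM with 4% FBS and attached overnight at 37 degrees C, then exposed to compound for 24 to 48 hours. Viability read as ATP content by CellTiter Glo luminescence.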

[14] = HepG2 cells viability qHTS for Zika virus inhibitors (AID 1347168)
How it was run: as §1

[15] = Tertiary RLuc qRT-PCR qHTS assay for Zika virus inhibitors (AID 1347169); further: top concentration of the series differs between compounds; nearly all actives have a fitted effect of over 55% in size
How it was run: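 Orthogonal cell-based infection assay using recombinant ZIKV-RLuc (Cambodian) in Vero cells; compound added prior to virus at MOI 1-2. Incubation lasts 48-72 hrs at 37 degrees C before live-cell Renilla substrate is added and luminescence measured.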

[16] = system: Zika virus NS2B-NS3 protease (linked construct); test: Primary screen NINDS Rhodamine qHTS for Zika virus inhibitors (AID 1347160); conditions: outcome: dose series up to 57.1 µM; further: nearly all actives have a fitted effect of over 55% in size
How it was run: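 Percent inhibition, normalized to uninhibited and enzyme-free controls, is fitted to a 4-parameter Hill equation. Fluorescence change comes from a 15-min cleavage of 1.5 microM bis-peptide Rhodamine110 substrate by 25 nM linked NS2B-NS3 at room temperature.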

[17] = qHTS to identify inhibitors of the type 1 interferon - major histocompatibility complex class I in skeletal muscle: primary screen against the NCATS Mechanism Interrogation Plate v5.0 (MIPE) Libary (AID 1347411); further: nearly all actives have a fitted effect of over 65% in size
How it was run: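 Luminescence from HiBiT-tagged endogenous HLA-B*08:01 served as the MHC class I read-out. CRISPR-engineered C25cl48 human myoblasts received 4.0 ng/ml IFN-beta plus compound for 24 hrs, with an 11-point, 1:3 series topping at 46 uM final.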

[18] = biological target: Calcium and integrin-binding protein 1 (Homo sapiens) (UniProt Q99828); test: Confirmatory qHTS for Identification of Calcium Integrin Binding Protein 1 (CIB1) Competitor (AID 1508617); further: nearly all actives have a fitted effect of over 65% in size
How it was run: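 Binding competition between test compounds and fluorescent alphaIIb peptide for 1 uM CIB1-GST is monitored by FP at 480/540 nm. Final compound range is up to 114 uM; unlabeled peptide serves as reference competitor.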

Measured: Potency

C[N+](C)(C)CCOC(=O)CCC(=O)OCC[N+](C)(C)C
inactive: [1] | [2] | [3] | [4] | [5] | [6] | [7] | [8] | [9] | [10] | [11]

C#CCN(C)CCCOc1ccc(Cl)cc1Cl
inactive: [1] | [2] | [3] | [4] | [5] | [6] | [7] | [8] | [9] | [10] | [11]

Nc1c2c(nc3ccccc13)CCCC2O (centres undefined)
inactive: [1] | [2] | [3] | [4] | [5] | [6] | [7] | [8] | [9] | [10] | [11]

CCN1CCc2nc(N)oc2CC1
inactive: [12] | [1] | [13] | [14] | [15] | [2] | [3] | [4] | [5] | [6] | [7] | [8] | [9] | [11]

CC(=O)[C@@]1(O)CC[C@H]2[C@@H]3CCC4=CC(=O)CC[C@]4(C)[C@H]3CC[C@@]21C
inactive: [1] | [2] | [3] | [4] | [5] | [6] | [7] | [8] | [9] | [10] | [11]

CCN(Cc1ccncc1)C(=O)C(CO)c1ccccc1 (centres undefined)
inactive: [1] | [2] | [3] | [4] | [5] | [6] | [7] | [8] | [9] | [10] | [11]

OCCN1CCN(CCCN2c3ccccc3C=Cc3ccccc32)CC1
inactive: [1] | [2] | [3] | [4] | [5] | [6] | [7] | [8] | [9] | [10] | [11]

NC(=O)c1cn(Cc2c(F)cccc2F)nn1
inactive: [1] | [2] | [3] | [4] | [5] | [6] | [7] | [8] | [9] | [10] | [11]

CCCN1C[C@H](CSC)C[C@@H]2c3cccc4[nH]cc(c34)C[C@H]21
inactive: [16] | [1] | [2] | [3] | [4] | [5] | [6] | [7] | [8] | [9] | [11]

NC(=O)c1ncn([C@@H]2O[C@H](CO)[C@@H](O)[C@H]2O)c1O
inactive: [1] | [2] | [3] | [4] | [17] | [5] | [6] | [7] | [8] | [9] | [18] | [10]

— PubChem BioAssay (NCATS)
